Only some compounds are listed: those with a hit (about 7.9% of all), similar ones and a draw of the others.
MCF10A rereplic = DNA re-replication induction in MCF 10a cells; MCF 10A DNA re-replication, Hoechst nuclear intensity, 48 h; Potency, µM (series often up to 46.1 µM), for inactives: top-dose activity, positive = re-replication, most hits filed as activators; 350,000 compounds, 2.9% hits; AID 624296; further: % of control where 0% means no effect; nearly all actives have a fitted effect of over 50% in size
SW480 rerep = DNA re-replication induction in SW480 cells. SW480 DNA re-replication, Hoechst DNA content imaging, 48 h. Potency, µM (series often up to 46.1 µM), inactives show at the top dose re-replication activation, actives largely listed as activators. 340,000 compounds, 1.8% hits; further: % of control where 0% means no effect; nearly all actives have a fitted effect of over 55% in size
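DNA re-replication was detected as more nuclei of elevated Hoechst intensity after 48 hr exposure to compound (23 nL pinned per well of 250 cells).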
KB-V1 MDR tox = KB-V1 MDR subline cytotoxicity; KB-V1 MDR cells viability, CellTiter-Glo, 72 h; Potency, µM (top dose mostly 46.1 µM), usual class: cytotoxic; 400,000 compounds, 3.4% hits; further: on the % scale 0 is the no-effect control and ±100 the full control effect; nearly all actives have a fitted effect of over 60% in size
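In this primary screen, KB-V1 cells overexpressing P-gp are incubated with library compounds (lowest to highest concentration) for 72 h at 37 degrees C before a luminescent ATP viability read.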
HT1080NT lethal = kills 2HG-producing HT-1080-NT fibrosarcoma cells; AID 686970; 360,000 compounds, 1.6% hits; HT-1080-NT fibrosarcoma viability, CellTiter-Glo ATP luminescence, 48 h; Potency, µM (titrated, usually from 46.1 µM), for inactives: at the highest dose activity, negative = less viability, usual class: cytotoxic;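 further: NT is the 2HG producing partner of a matched IDH1 knockdown line; 0% = DMSO-treated cells and -100% = media-only wells without cells; nearly all actives have a fitted effect of over 55% in size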
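HT-1080-NT; 750 cells/well; 5% FBS RPMI; 48 h compound, 37 degrees C; CellTiter-Glo luminescence; curve fitting and curve-class assignment.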
KB-3-1 tox = KB-3-1 parental cell cytotoxicity; KB-3-1 viability, CellTiter-Glo ATP luminescence, 72 h; Potency, µM (series often up to 46.1 µM), most hits filed as cytotoxic; 400,000 compounds, 1.4% hits; AID 1347075; further: on the % scale 0 is the no-effect control and ±100 the full control effect; nearly all actives have a fitted effect of over 60% in size
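Multi-concentration cytotoxicity screen in KB-3-1 cells grown in DMEM lacking phenol red with 10% FBS. After 72 h at 37 °C with compound, ATP-dependent luminescence was recorded.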
HT1080 IDH1KD tx = kills HT-1080 cells with IDH1 knockdown; HT-1080 IDH1 knockdown viability, ATP luminescence, 48 h; Potency, µM (titrated, usually from 46.1 µM), without a hit: at the highest dose activity, negative = toxicity, actives largely listed as cytotoxic; 360,000 compounds, 2% hits; AID 686971;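 further: 0% = DMSO wells and -100% = cell-free medium wells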
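In this qHTS, HT-1080 cells depleted of IDH1 are exposed for 48 h at 37 °C to compound titrations. Toxicity is scored from CellTiter-Glo luminescence, with DMSO as full viability and medium alone as none.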
Active calls of the source: *; i = inactive; u = inconclusive; x = no result given; [ ] = remark or other dose. The call rests on the fitted dose curve; in most records, active means well fitted curve in the direction sought with a large enough effect; inconclusive means small, poorly fitted or top-dose-only effect, or another doubt; inactive means no such curve, though single readings can be large; an effect the other way counts as inactive or inconclusive. Potency means the concentration at half of the fitted maximal effect.

SMILES	MCF10A rereplic	SW480 rerep	KB-V1 MDR tox	HT1080NT lethal	KB-3-1 tox	HT1080 IDH1KD tx
CCOC(=O)c1cnc(Nc2nc3ccccc3o2)nc1CSC(=S)N(CC)CC	u	u	u	7.9%	1.3µM*	7.9%
CC(=O)c1cccc(N(C(=O)CNC(=O)c2cccs2)C(C(=O)NCC2CCCO2)c2ccccc2)c1 (stereo not given)	-26.2%	-5.8%	i	0.5%	i	0.8%
COc1cccc(CN2CCNC(=O)C2CC(=O)NCC2CCOCC2)c1 (stereo not given)	0.7%	24.9%	i	3.8%	i	12.3%
CCOC(=O)Cn1c(=NC(=O)c2ccc([N+](=O)[O-])s2)sc2ccccc21	3.66µM*	u	u	-3.6%	4.61µM*	0.7%
Cn1c(SCC(=O)c2ccc(F)cc2)nnc1-c1ccccc1Br	x	x	23.1µM*	x	u	x
CCc1cccc(NC(=O)CSc2ncc3c(n2)-c2ccc(Cl)cc2N(Cc2ccccc2)S3(=O)=O)c1	x	x	i	x	i	x
O=C(CSc1ncc(S(=O)(=O)c2ccc(Br)cc2)c(=O)[nH]1)NCc1ccc(Cl)cc1	x	x	i	x	i	x
NC(c1ccccc1)c1csc(NC(=O)Nc2ccc(OC(F)(F)F)cc2)n1 (stereo not given)	x	x	i	u	i	18.4µM*
O=C(COc1ccc2c(-c3ccccc3)cc(=O)oc2c1)Nc1cccnc1	0.2%	u	i	3.1%	i	-6.8%
C/C(=N\NC(=O)CO/N=C(\C)c1cccs1)c1ccc(N)cc1	3.9%	-1.6%	i	1.2%	i	-0.1%
COC(=O)c1ccc(NC(=O)c2ccc(NC(=O)C3CCCO3)cc2)cc1 (stereo not given)	1.1%	-2.2%	i	5.1%	i	12.7%
CCOc1ccc(NC(=O)c2ccc(NC(=O)CCS(=O)(=O)c3cccs3)cc2)cc1	x	x	i	x	i	x
CCOC(=O)c1sc(NC(=O)c2cccs2)cc1C	0.4%	-0.1%	u	-26.4%	i	u
COc1ccc(C)cc1NC(=O)CO/N=C(\N)CC(=O)Nc1ccccc1OC	-2.6%	-3.5%	i	5.2%	i	2.5%
CCCCC(=O)NNC(=O)c1c(O)c2ccccc2[nH]c1=O	u	-4.6%	9.2µM*	-13.0%	i	6.3%
CN(C)Cc1cc(C(F)(F)F)ccc1C(O)(c1ccccc1)c1ccccc1	21.5%	u	20.6µM*	-15.0%	u	-1.9%
CCOC(=O)C1CCCN(S(=O)(=O)c2cc3c(cc2C)NC(=O)CO3)C1 (stereo not given)	x	x	i	x	i	x
CCOC(=O)N1CCN(C(=O)COc2ccc(Br)cc2Cl)CC1	0.2%	0.3%	7.31µM*	-3.9%	i	-2.3%
CC(C(=O)c1ccc(Br)cc1)[n+]1cccc2ccccc21 (stereo not given)	-2.2%	-2.8%	i	-0.4%	u	-0.7%
O=c1c2ccccc2nc(/C=C/c2cc(Br)ccc2O)n1CCCO	u	u	u	u	20.6µM*	u
CC(=O)c1cccc(Nc2ncnc3c2cnn3-c2cccc(Cl)c2)c1	x	x	u	x	i	x
COc1ccc(-c2cccc(NS(=O)(=O)c3ccc([N+](=O)[O-])cc3)c2)nn1	13.1%	-6.7%	13µM*	4.7%	i	5.8%
Cc1c(C#N)c(NC(=O)CCl)n(Cc2cccs2)c1C	u	5.8µM*	u	16.4µM*	u	u
Oc1[nH]c2ccc(Br)cc2c1N=NC(=S)N1CCOCC1	28.8%	u	i	u	i	1.03µM*

Screens deposited in PubChem BioAssay by National Center for Advancing Translational Sciences (NCATS).
